Conditions in all cases: mRNA level, 48 h; actives raise or lower the signal
Read-out in assay [1]: Paternally Expressed 10 (PEG10), PEG10 (gene 23089)
Description: LTEA_HepaRG_PEG10: Life Technologies and Expression Analysis (LTEA) Assay for Paternally Expressed 10 (PEG10) using HepaRG (AID 2283520).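 As to AC50: PEG10 transcript by qRT-PCR normalised to ACTB GAPDH and POLR2A.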 The method, boiled down:
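After 48 h exposure of differentiated HepaRG cells (0.5% DMSO vehicle, eight concentrations up to 100 uM, duplicates), PEG10 mRNA was measured by TaqMan qRT-PCR. Values were normalised to endogenous control genes and analysed bidirectionally against vehicle.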

Read-out in assay [2]: Nuclear factor NF-kappa-B p105 subunit (Homo sapiens) (UniProt P19838)
As to the kind of experiment: LTEA_HepaRG_NFKB1: Life Technologies and Expression Analysis (LTEA) Assay for Nuclear Factor Kappa B Subunit 1 (NFKB1) using HepaRG (AID 2283521).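 As to outcome: TaqMan qRT-PCR transcript normalised to ACTB GAPDH and POLR2A housekeeping genes.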 An outline of the steps: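 Differentiated human HepaRG cells were exposed for 48 h in serum-free induction medium to eight concentrations (top 100 uM, half-log steps, 0.5% DMSO), in duplicate. NFKB1 mRNA was measured by TaqMan qRT-PCR, normalized to ACTB/GAPDH/POLR2A, and fitted bidirectionally against DMSO.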

Read-out in assay [3]: Protein phosphatase 2A (PPP2R4), PTPA (gene 5524)
Description: LTEA_HepaRG_PPP2R4: Life Technologies and Expression Analysis (LTEA) Assay for Protein phosphatase 2A (PPP2R4) using HepaRG (AID 2283522). The method, boiled down:
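Using HepaRG cultures maintained in 0.5% DMSO, chemicals are tested 48 h at up to 100 uM in duplicate. Induction or suppression of PPP2R4 mRNA, measured by qRT-PCR, is fitted bidirectionally against the vehicle baseline.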

Read-out in assay [4]: Phosphatase and tensin (PTEN), PTEN (gene 5728)
As to the kind of experiment: LTEA_HepaRG_PTEN: Life Technologies and Expression Analysis (LTEA) Assay for Phosphatase and tensin (PTEN) using HepaRG (AID 2283523). The method, boiled down: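 Expression of PTEN is quantified in the human liver line HepaRG following two days of dosing (top concentration 100 uM, half-log dilutions, 0.5% DMSO). Values derive from bidirectional curve fitting relative to DMSO controls.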

Read-out in assay [5]: solute carrier (SLC22A1), SLC22A1 (gene 6580)
As to the kind of experiment: LTEA_HepaRG_SLC22A1: Life Technologies and Expression Analysis (LTEA) Assay for solute carrier (SLC22A1) using HepaRG (AID 2283524). The method, boiled down:
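Transcript induction or suppression of SLC22A1 in human HepaRG cultures is scored after 48 h chemical treatment, with DMSO (0.5%) as baseline for bidirectional fitting. Concentrations span eight half-log points topping at 100 uM.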

Read-out in assay [6]: Pyruvate Dehydrogenase Kinase 4 (PDK4), PDK4 (gene 5166)
As to the kind of experiment: LTEA_HepaRG_PDK4: Life Technologies and Expression Analysis (LTEA) Assay for Pyruvate Dehydrogenase Kinase 4 (PDK4) using HepaRG (AID 2283525). The method, boiled down:
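Eight-point, half-log concentration series (max 100 uM, 0.5% DMSO) applied to differentiated HepaRG cells for 48 h in duplicate. Endpoint: PDK4 mRNA induction or repression by qRT-PCR against DMSO baseline.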

Read-out in assay [7]: NAD(P)H dehydrogenase [quinone] 1 (NQO1), NQO1 (gene 1728)
As to the kind of experiment: LTEA_HepaRG_NQO1: Life Technologies and Expression Analysis (LTEA) Assay for NAD(P)H dehydrogenase [quinone] 1 (NQO1) using HepaRG (AID 2283526). The method, boiled down: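 In this assay, gene expression is read by qRT-PCR after 48 h exposure of HepaRG cells to eight concentrations (max 100 uM, half-log) in 0.5% DMSO. Each chemical runs in duplicate, and activity is scored relative to vehicle.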

Read-out in assay [8]: Nuclear factor erythroid 2-related factor 2 (Homo sapiens) (UniProt Q16236)
Description: LTEA_HepaRG_NFE2L2: Life Technologies and Expression Analysis (LTEA) Assay for Nuclear factor erythroid 2-related factor 2 (NFE2L2) Transcription Factor using HepaRG (AID 2283527).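 As to outcome: TaqMan qRT-PCR transcript level normalised to ACTB GAPDH and POLR2A housekeeping genes.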 The method, boiled down:
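Human liver HepaRG line treated in duplicate for 48 h with an eight-point series topping at 100 uM. Gene expression of NFE2L2 by qRT-PCR, bidirectionally fitted against the vehicle control.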

Read-out in assay [9]: succinate dehydrogenase complex iron sulfur subunit B (SDHB), SDHB (gene 6390)
Description: LTEA_HepaRG_SDHB: Life Technologies and Expression Analysis (LTEA) Assay for succinate dehydrogenase complex iron sulfur subunit B (SDHB) using HepaRG (AID 2283528). The method, boiled down: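 HepaRG, 48 h exposure, 8-pt half-log series from 100 uM in 0.5% DMSO, duplicates. Readout: SDHB mRNA by Fluidigm qRT-PCR vs housekeeping genes; bidirectional fit relative to DMSO.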

Read-out in assay [10]: Signal transducer and activator of transcription 3 (Homo sapiens) (UniProt P40763)
As to the kind of experiment: LTEA_HepaRG_STAT3: Life Technologies and Expression Analysis (LTEA) Assay for Signal transducer and activator of transcription (STAT3) using HepaRG (AID 2283529). An outline of the steps:
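In this transcriptional endpoint, HepaRG cultures receive test chemicals at up to 100 uM for 48 h, tested in duplicate. STAT3 mRNA is normalized to ACTB, GAPDH and POLR2A.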

The source made the active and inactive calls. The calls were made as follows: active = hit-call score of the fitted dose curve at least 0.9, where 1 is the maximum; inactive = score below 0.9.

As a reminder, the AC50 is the midpoint of the concentration-response curve, whichever way the signal moves.

Chain of Nuclear factor erythroid 2-related factor 2 (Homo sapiens) (Q16236 whole entry, looked up): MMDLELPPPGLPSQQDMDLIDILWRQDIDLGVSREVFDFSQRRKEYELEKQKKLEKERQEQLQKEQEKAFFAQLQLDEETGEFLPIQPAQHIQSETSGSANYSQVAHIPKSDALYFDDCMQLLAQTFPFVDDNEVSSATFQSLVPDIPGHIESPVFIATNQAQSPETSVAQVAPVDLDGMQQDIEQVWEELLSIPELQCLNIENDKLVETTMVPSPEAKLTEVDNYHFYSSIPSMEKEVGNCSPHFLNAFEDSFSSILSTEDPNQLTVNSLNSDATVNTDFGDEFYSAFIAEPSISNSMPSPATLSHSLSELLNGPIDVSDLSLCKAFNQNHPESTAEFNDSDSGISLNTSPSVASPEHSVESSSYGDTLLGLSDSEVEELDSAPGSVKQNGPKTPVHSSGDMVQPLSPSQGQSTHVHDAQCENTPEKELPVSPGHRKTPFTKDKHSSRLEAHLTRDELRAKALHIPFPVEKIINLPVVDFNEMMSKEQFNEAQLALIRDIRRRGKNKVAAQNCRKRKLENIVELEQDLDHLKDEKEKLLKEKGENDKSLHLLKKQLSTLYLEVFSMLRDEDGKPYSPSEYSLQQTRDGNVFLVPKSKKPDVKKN
Chain of Signal transducer and activator of transcription 3 (Homo sapiens) (P40763 whole entry, looked up): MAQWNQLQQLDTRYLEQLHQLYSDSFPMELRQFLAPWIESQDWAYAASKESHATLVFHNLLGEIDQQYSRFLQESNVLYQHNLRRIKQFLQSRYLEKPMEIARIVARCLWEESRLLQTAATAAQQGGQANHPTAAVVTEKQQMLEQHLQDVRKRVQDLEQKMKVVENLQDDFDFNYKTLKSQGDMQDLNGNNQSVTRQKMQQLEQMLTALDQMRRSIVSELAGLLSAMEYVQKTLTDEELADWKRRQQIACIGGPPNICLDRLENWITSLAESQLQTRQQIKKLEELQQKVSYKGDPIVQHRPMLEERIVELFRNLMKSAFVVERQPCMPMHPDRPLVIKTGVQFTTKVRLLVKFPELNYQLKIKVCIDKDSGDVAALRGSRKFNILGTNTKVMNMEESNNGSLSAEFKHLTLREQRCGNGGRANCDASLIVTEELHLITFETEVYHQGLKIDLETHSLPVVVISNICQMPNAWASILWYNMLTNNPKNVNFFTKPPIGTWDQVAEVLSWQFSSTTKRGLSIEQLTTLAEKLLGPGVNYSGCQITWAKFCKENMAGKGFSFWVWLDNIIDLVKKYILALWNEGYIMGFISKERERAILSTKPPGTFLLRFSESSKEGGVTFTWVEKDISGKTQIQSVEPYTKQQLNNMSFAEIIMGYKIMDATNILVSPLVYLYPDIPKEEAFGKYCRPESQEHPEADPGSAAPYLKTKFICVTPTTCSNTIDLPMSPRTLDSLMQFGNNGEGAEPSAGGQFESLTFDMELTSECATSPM
Chain of Nuclear factor NF-kappa-B p105 subunit (Homo sapiens) (P19838 whole entry, looked up): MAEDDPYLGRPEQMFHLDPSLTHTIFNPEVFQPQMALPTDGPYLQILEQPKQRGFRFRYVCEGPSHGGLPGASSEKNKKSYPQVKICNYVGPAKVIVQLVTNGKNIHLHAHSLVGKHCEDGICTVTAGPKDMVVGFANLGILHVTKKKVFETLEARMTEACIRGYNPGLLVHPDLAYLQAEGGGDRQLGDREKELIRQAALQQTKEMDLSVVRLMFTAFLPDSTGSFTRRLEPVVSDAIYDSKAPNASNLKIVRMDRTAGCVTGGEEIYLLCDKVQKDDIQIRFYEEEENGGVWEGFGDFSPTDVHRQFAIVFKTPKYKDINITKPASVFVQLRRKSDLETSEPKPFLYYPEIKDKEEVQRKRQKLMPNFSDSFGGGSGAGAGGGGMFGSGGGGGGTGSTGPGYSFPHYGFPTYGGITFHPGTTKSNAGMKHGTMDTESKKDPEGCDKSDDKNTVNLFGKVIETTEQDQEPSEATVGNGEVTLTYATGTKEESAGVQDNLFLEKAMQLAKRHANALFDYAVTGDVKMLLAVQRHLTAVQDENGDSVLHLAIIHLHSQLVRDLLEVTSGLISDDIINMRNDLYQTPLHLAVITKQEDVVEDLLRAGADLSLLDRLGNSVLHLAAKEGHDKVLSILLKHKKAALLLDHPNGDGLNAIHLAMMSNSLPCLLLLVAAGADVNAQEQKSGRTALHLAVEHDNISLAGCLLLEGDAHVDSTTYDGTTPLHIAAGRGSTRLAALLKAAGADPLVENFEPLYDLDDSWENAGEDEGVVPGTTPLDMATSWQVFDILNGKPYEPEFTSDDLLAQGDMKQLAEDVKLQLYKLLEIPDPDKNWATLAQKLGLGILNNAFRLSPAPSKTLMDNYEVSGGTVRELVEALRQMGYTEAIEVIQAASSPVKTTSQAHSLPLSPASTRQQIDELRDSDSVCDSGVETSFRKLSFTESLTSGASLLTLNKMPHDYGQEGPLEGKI

With `Cn1cnc2c1c(=O)[nH]c(=O)n2C`, the compound was called inactive in assay [1], in [2], in [3], in [4], in assay [5] and in assay [6]. The compound was called inactive in [7], in assay [8], in assay [9] and in assay [10].

Consider `CC1(C)C(=O)NC(=O)N1CO`, for which the result in assay [1], in assay [2], in assay [3], in assay [4], in assay [5] and in assay [6] was inactive. Also, the call in [7], in assay [8], in [9] and in assay [10] was inactive.

As to `Oc1ccc(O)cc1`, the outcome in assay [1], in assay [2], in assay [3], in assay [4], in assay [5] and in assay [6] was inactive. Moreover, the result in assay [7], in assay [8], in assay [9] and in assay [10] was inactive.

On to `O=C(O)c1cccnc1`, for which the outcome in assay [1], in [2], in assay [3], in assay [4], in assay [5] and in assay [6] was inactive. For the same compound, the compound was classed as inactive in [7], in assay [8], in [9] and in assay [10].

Take `CCN(CC)CCOc1ccc(C(=C(Cl)c2ccccc2)c2ccccc2)cc1`: the outcome in assay [1], in assay [3] and in [7] was inactive. Further, the AC50 is 77.1 µM (active) in [2]; 78.5 µM (active) in assay [4]; 17.1 µM (active) in [5]; 42 µM (active) in assay [6]; 77.7 µM (active) in assay [8]; 78.1 µM (active) in [9]. Further, the AC50 in assay [10] is 78.6 µM (active).

As to `CC(=O)O[C@]1(C(C)=O)CC[C@H]2[C@@H]3C=C(Cl)C4=CC(=O)[C@@H]5C[C@@H]5[C@]4(C)[C@H]3CC[C@@]21C`, the outcome in assay [1], in assay [2], in assay [3], in assay [4], in assay [6] and in [7] was inactive. Also, the compound was classed as inactive in assay [9]. Also, the AC50 in [5] was 50 µM (active); in assay [8], 81.2 µM (active); in [10] it was 50 µM (active).

For the compound `CC(C)c1cccc(C(C)C)c1`, the result in assay [1], in assay [2], in assay [3], in assay [4], in [5] and in assay [6] was inactive. Also, the call in assay [7], in [8], in assay [9] and in assay [10] was inactive.

Take `OCC(CO)n1cnc(-c2ccc(F)cc2)c1-c1ccnc(Oc2ccccc2)n1`: the outcome in [1], in assay [2], in [3], in assay [4], in assay [5] and in assay [6] was inactive. The compound was called inactive in assay [7], in assay [9] and in assay [10]. In assay [8], the half-maximal activity concentration (AC50) was 33.8 µM (active).

For the compound `CCCCc1nc2cccnc2n1Cc1ccc(-c2ccccc2-c2nnn[nH]2)cc1`, the AC50 is 74.6 µM (active) in [1], 65.5 µM (active) in assay [5] and 28.6 µM (active) in assay [6]. Further, the outcome in assay [2], in assay [3], in [4], in assay [7], in [8] and in [9] was inactive. For the same compound, the call in assay [10] was inactive.

In the case of `CC(C)COC(=O)CCCCC(=O)OCC(C)C`, the outcome in assay [1], in assay [2], in assay [3], in assay [4], in assay [5] and in assay [6] was inactive. Moreover, the compound was called inactive in assay [7], in [8], in assay [9] and in assay [10].

`C=CCCCCCCCCCCCC`: the outcome in assay [1], in [2], in assay [3], in assay [4], in assay [5] and in assay [6] was inactive. The call in assay [7], in [8], in assay [9] and in assay [10] was inactive.

On to `COC(=O)CCC(=O)OC`, for which the compound was classed as inactive in [1], in assay [2], in assay [3], in assay [4], in [5] and in assay [6]. Moreover, the outcome in [7], in assay [8], in assay [9] and in assay [10] was inactive.

On to `CCCC(=O)O`, for which the compound was classed as inactive in assay [1], in [2], in assay [3], in assay [4], in assay [5] and in assay [6]. Also, the outcome in assay [7], in assay [8], in [9] and in assay [10] was inactive.

Turning to `Cc1ccc(-c2cc(C(F)(F)F)nn2-c2ccc(S(N)(=O)=O)cc2)cc1`, the AC50 in [1] is 64.2 µM (active); in [2], 70.2 µM (active); in assay [5], 55.9 µM (active); in [8] it was 62.7 µM (active); in assay [10], 89.2 µM (active). Also, the call in [3], in [4], in assay [6], in [7] and in assay [9] was inactive.
